{"source": "the supplement of paper PMC11417369", "note": "± gives the standard deviation of the averaged measurements. In all, about 25,000 sequences were measured (“ln(normalized median fluorescence intensity)”: median about 8.6, highest 2% from about 10 on). Shown is part of a subset that was picked to be rich in the highest values."}
{"tested_on": "PfAP2-EXP AP2 domain (GST-tagged)", "assay": "gcPBM binding intensity (ln(normalized median fluorescence intensity)); higher = stronger DNA binding", "outline": "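GST-tagged P. falciparum DNA-binding domains, expressed in E. coli (about 25 μg on average), were applied for 1 h to an Agilent 4 × 180k array of primer-extended double-stranded 36-bp intergenic genomic probes plus negative controls. The binding buffer was 1× PBS with 1% milk, 0.2 mg/ml BSA, 0.5% salmon testes DNA and 0.03% Triton X-100. Bound protein was detected with Alexa488 anti-GST antibody and scanned at 488 nm. Binding intensity is the highest Masliner-normalised natural-log median intensity across replicate spots of either probe orientation.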"}
{"sequence": "TTTTTATTTTTAAAGGCACACACATTTTTATTTTTA [CACACA_site8624]", "gcPBM binding intensity (ln)": "8.41 ± 0.31"}
{"sequence": "TATACTTTATATATTTTGTATATATATTTTTTTTAT [TGCATGCA_negctrl_site530]", "gcPBM binding intensity (ln)": "8.43 ± 0.31"}
{"sequence": "TATTGTATCCTTAATGCATGCACCAAATAAAAAAAG [TGCATGCA_site541]", "gcPBM binding intensity (ln)": "10.21 ± 0.064"}
{"sequence": "ATATATATATATGCATGTACATATATTTGTTATATC [XGTACX_site3197]", "gcPBM binding intensity (ln)": "9.82 ± 0.45"}
{"sequence": "TATATATATAAACACACACACATATATATATATATA [CACACA_site4584]", "gcPBM binding intensity (ln)": "10.1 ± 0.35"}
{"sequence": "CATTATTATTTTATAACACACACATATATATTATAT [CACACA_site8405]", "gcPBM binding intensity (ln)": "8.48 ± 0.34"}
{"sequence": "GAATAAAGGAGAGGCACACATATATATATATATATA [CACACA_site2452]", "gcPBM binding intensity (ln)": "10.2 ± 0.25"}
{"sequence": "CATACACCCAGACACACACACATATATATATATATA [CACACA_site634]", "gcPBM binding intensity (ln)": "10.1 ± 0.44"}
{"sequence": "AGGATACACAGACACACACACATATATATATATATA [CACACA_site907]", "gcPBM binding intensity (ln)": "10 ± 0.45"}
{"sequence": "TATATATATATATTCACACATAAATATATGCACCCA [CACACA_site4263]", "gcPBM binding intensity (ln)": "9.96 ± 0.2"}
{"sequence": "TAAATTAATAAAAAGTGTACATAATATACATATATA [XGTACX_site8604]", "gcPBM binding intensity (ln)": "8.62 ± 0.33"}
{"sequence": "GCATAACCTTTATATTGTACATATACCTTTATTGTT [XGTACX_site6046]", "gcPBM binding intensity (ln)": "9.16 ± 0.45"}
{"sequence": "TTAAAAAAAAAAAAAAGTACATAAGTATATATAATA [XGTACX_site4295]", "gcPBM binding intensity (ln)": "8.43 ± 0.45"}
{"sequence": "TAAAAAAAAAAAAAAAGTACACACATACATATAAAT [XGTACX_site3752]", "gcPBM binding intensity (ln)": "8.61 ± 0.44"}
{"sequence": "CGCATACACGGACACACACACACATATATATATATA [CACACA_site4520]", "gcPBM binding intensity (ln)": "10.1 ± 0.34"}
{"sequence": "ATAAGTAATATAATATGTACATATATATATATATAT [XGTACX_site3818]", "gcPBM binding intensity (ln)": "10.2 ± 0.37"}
{"sequence": "CTCATCCTTACATACACACACATATATTTATTTATA [CACACA_site6202]", "gcPBM binding intensity (ln)": "8.99 ± 0.39"}
{"sequence": "ATATATATATATGTGTGTACTTAAAAATATAATGCA [XGTACX_site7753]", "gcPBM binding intensity (ln)": "10.2 ± 0.14"}
{"sequence": "TACACAAATATATATATATATATATATATATATATA [XGTACX_negctrl_site305]", "gcPBM binding intensity (ln)": "10.2 ± 0.14"}
{"sequence": "TTTTTTATTTTAAAAACATGCATAAAATATAATAGT [TGCATGCA_site762]", "gcPBM binding intensity (ln)": "8.94 ± 0.42"}
{"sequence": "TTGTATTATTATGTTGCACACATTTTATATAAAATA [CACACA_site3641]", "gcPBM binding intensity (ln)": "9.06 ± 0.31"}
{"sequence": "GCATCCCTTTTTATGTGTACATACAAAGGCAATTAC [XGTACX_site6977]", "gcPBM binding intensity (ln)": "8.86 ± 0.33"}
{"sequence": "ATATTTAAATATATTTATATATATAAAAAAAAATAT [GTGCAC_negctrl_site312]", "gcPBM binding intensity (ln)": "8.56 ± 0.39"}
{"sequence": "TACTATTTAAAATATGAACACACATTATTTGTTTTA [CACACA_site8870]", "gcPBM binding intensity (ln)": "8.13 ± 0.3"}
{"sequence": "TACATATACAGACACACACACACACCCCCACAAAAA [CACACA_site495]", "gcPBM binding intensity (ln)": "9.88 ± 0.52"}
{"sequence": "ATGTAAATACATATATGTACACAAATATATATATAT [XGTACX_site3537]", "gcPBM binding intensity (ln)": "9.8 ± 0.35"}
{"sequence": "AAAAAACACGGACACACACACATATACATACATACA [CACACA_site5470]", "gcPBM binding intensity (ln)": "9.07 ± 0.3"}
{"sequence": "AAATTAAATGTAAGCACACATAAATTATACTCATAT [CACACA_site5782]", "gcPBM binding intensity (ln)": "8.36 ± 0.33"}
{"sequence": "AAGCATCCTACTGATTGTACATATATATATATATAT [XGTACX_site2150]", "gcPBM binding intensity (ln)": "10.2 ± 0.3"}
{"sequence": "ATTTATTTATTTATATGTACATATATATATATATAT [XGTACX_site339]", "gcPBM binding intensity (ln)": "10.1 ± 0.3"}
{"sequence": "AGAAATAAGAAATATACACACATATAAATATAAATA [CACACA_site7342]", "gcPBM binding intensity (ln)": "8.52 ± 0.55"}
{"sequence": "ATTCTACCACGCGATATACACACTTGTAGACATCTT [CACACA_site188]", "gcPBM binding intensity (ln)": "8.97 ± 0.49"}
{"sequence": "ATCATGTTATATACATGTACATATATATATATATAT [XGTACX_site1329]", "gcPBM binding intensity (ln)": "10.2 ± 0.3"}
{"sequence": "ATGTGTGTATACATCAATTATATATATATTATGTAT [GTGCAC_negctrl_site720]", "gcPBM binding intensity (ln)": "8.6 ± 0.33"}
{"sequence": "AAGTAATACAACACGCACATATATATATATATATAT [GTGCAC_negctrl_site89]", "gcPBM binding intensity (ln)": "10.3 ± 0.3"}
{"sequence": "AAAATAAAAATAAAAGCACACATAAATATATATATA [CACACA_site8409]", "gcPBM binding intensity (ln)": "9.64 ± 0.28"}
{"sequence": "AAAATATATTAAGGCACACACATACAGATATATATA [CACACA_site5951]", "gcPBM binding intensity (ln)": "8.9 ± 0.37"}
{"sequence": "TTGTATCCTTAATGCATGCACCAAATAACAAAAGTA", "gcPBM binding intensity (ln)": "10.2 ± 0.38"}
{"sequence": "TTATATTATACATACACACCCATATAATATGTTTTT [CACACA_site4636]", "gcPBM binding intensity (ln)": "8.73 ± 0.42"}
{"sequence": "AATGATTTTAAATGAACATAATTTATATTCATAACA [GTGCAC_negctrl_site256]", "gcPBM binding intensity (ln)": "8.04 ± 0.42"}
{"sequence": "AACGAAATCATCAAGTGTACTAGTTTATTATTAATA [XGTACX_site6161]", "gcPBM binding intensity (ln)": "8.38 ± 0.42"}
{"sequence": "GTGAAATGGAAAAAAAGTACAGATTACATAAGTATT [XGTACX_site6355]", "gcPBM binding intensity (ln)": "8.64 ± 0.42"}
{"sequence": "GTATATATGTATATATGTACATATATATAATATATT [XGTACX_site56]", "gcPBM binding intensity (ln)": "8.5 ± 0.16"}
{"sequence": "TTATTCTAAAAATATACACACAACAACAAACAAACA [CACACA_site1543]", "gcPBM binding intensity (ln)": "9.04 ± 0.39"}
{"sequence": "AACAGACATAGACACACACACATATATTTATTTATA [CACACA_site7571]", "gcPBM binding intensity (ln)": "8.64 ± 0.4"}
{"sequence": "AGACGAAAATAATAAAGTACTAAAAAAAAAAAAAAA [XGTACX_site927]", "gcPBM binding intensity (ln)": "8.14 ± 0.51"}
{"sequence": "AAAAAAAAATTAAAAACACACATATAAATAAATATA [CACACA_site6845]", "gcPBM binding intensity (ln)": "8.48 ± 0.48"}
{"sequence": "TCTTTATATATATATATATGTGTGAATGTTAAGTAT [XGTACX_negctrl_site135]", "gcPBM binding intensity (ln)": "8.74 ± 0.33"}
{"sequence": "TCTTGTCTACCTTGTATTTAATATTTACATATATAA [TGCATGCA_negctrl_site320]", "gcPBM binding intensity (ln)": "8.95 ± 0.4"}
{"sequence": "TAAGGAAAAAGAAAAAGTACATTATATAATAAATAG [XGTACX_site3282]", "gcPBM binding intensity (ln)": "8.71 ± 0.46"}
{"sequence": "AATATTCAATATAAAGTGCATTATTGTGGACCTAAT", "gcPBM binding intensity (ln)": "8.77 ± 0.099"}
{"sequence": "TATATATATAAATACACACACATATATATATATATA [CACACA_site4867]", "gcPBM binding intensity (ln)": "10.2 ± 0.25"}
{"sequence": "TACATATATAAAAAAACACACACATATATATATATA [CACACA_site8315]", "gcPBM binding intensity (ln)": "10.1 ± 0.46"}
{"sequence": "TTTATGTGTATTAAGTGTACACATATAGTGTATTTT [XGTACX_site999]", "gcPBM binding intensity (ln)": "8.42 ± 0.31"}
{"sequence": "TAAAAAATTAATAAAGTGCATAAATATTACAATATT", "gcPBM binding intensity (ln)": "8.32 ± 0.18"}
{"sequence": "TATATTTTTTAAACCACACACAATATAGAGTATAAT [CACACA_site4510]", "gcPBM binding intensity (ln)": "8.66 ± 0.47"}
{"sequence": "ATTTTTATAGAATGAACACACATATTATAGCATTTA [CACACA_site6842]", "gcPBM binding intensity (ln)": "8.45 ± 0.38"}
{"sequence": "ACAACATATGTTATCACACACATATAAATATAAATA [CACACA_site7038]", "gcPBM binding intensity (ln)": "8.41 ± 0.54"}
{"sequence": "TAAATATATATAACATGTACATAAAATATATATATA [XGTACX_site4431]", "gcPBM binding intensity (ln)": "9.53 ± 0.13"}
{"sequence": "TTAAAAAAATAATTAACACACACATGTATATCTATA [CACACA_site9026]", "gcPBM binding intensity (ln)": "8.21 ± 0.42"}
{"sequence": "CATATATACGCATACACACACACACCCACACCCACA [CACACA_site1725]", "gcPBM binding intensity (ln)": "8.79 ± 0.52"}
{"sequence": "TCATATTATAAAAAATGTACAAGGAAAAAATATATA [XGTACX_site337]", "gcPBM binding intensity (ln)": "9.06 ± 0.58"}
{"sequence": "GCCAATAAAGATGTGGTGCATTATATATATATATAT", "gcPBM binding intensity (ln)": "10.3 ± 0.23"}
{"sequence": "ATATGATAAATTATATGTACTTAAAATATATTATAA [XGTACX_site5904]", "gcPBM binding intensity (ln)": "8.26 ± 0.18"}
{"sequence": "ACCTGTAAAAATGTTTATATATATATATATATATAT [CACACA_negctrl_site1500]", "gcPBM binding intensity (ln)": "10.3 ± 0.37"}
